These results are taken from PubChem BioAssay.

Broadly, the viability is a per cent measure of how many cells are alive, often set against a control.

Several values for one entry are separate records, joined by “and”; a condition that tells them apart may be missing. Equal values may be shown once. Inconclusive results are not listed. Activity calls are given as the source filed them.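 The calls were made as follows, unless noted: active = compounds whose cell count with miR-34 switched on is under 0.7 times the count with it off; inactive = the rest.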

Assay [1] can be described thus: Wnt pathway potentiators raising nuclear beta-catenin – imaging, WNT3A-conditioned medium, mouse C2C12, NPC library, primary screen (AID 1117326; in the data active = nuclear beta-catenin stimulation mostly above about 4.2%, no sharp cut-off; inactive = mostly below about 10%). Conditions: stronger effect = higher value.
Assay [2] in a line: stimulators of insulin release from INS-1E, primary screen, cell-based, 5 mM glucose, NPC library (AID 1117329;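 active = compound raises insulin release from rat beta cells at 5 mM glucose, no numeric limit stated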). Conditions: rat INS-1E insulin secretion, at 10 µM, stronger effect = higher value.
Assay [3] in a line: growth inhibition of GSK3B-pretreated HCT116 cells – cell-based, CellTiter-Glo, 0.2 to 20 µM (AID 1117336;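 active = compounds lowering colon cancer cell viability after pretreatment blocking the GSK3B kinase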). To be noted: HCT116 viability after GSK3B inhibitor, at 20 µM, stronger effect = higher value.
Assay [4] in a line: inhibition of endothelial tube formation, primary screen, imaging, VEGF stimulated, CD31 staining, tube area, NPC library (AID 1117340;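 active = compound that reduces growth-factor-driven endothelial tube area in a mixed cell culture, no cutoff stated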). To be noted: VEGF-stimulated ADSC/ECFC co-culture, at 10 µM, stronger effect = higher value.
Assay [5] in a line: GLP1 release stimulators, primary, NCI-H716, NPC library (AID 1117341;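 active = compound raises GLP1 secretion from the human gut endocrine cells, with no numeric limit stated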). Conditions: NCI-H716 cells, at 10 µM, stronger effect = higher value.
Assay [6] is described as follows: HCT116 colon cancer cell growth inhibition, primary screen, CellTiter-Glo luminescence, NPC library (AID 1117342;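 active = compounds that lower survival of HCT116 colon cancer cells in the luminescence readout, no numeric limit stated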). To be noted: at 20 µM (top of the series). In general terms: In ATP-based viability assays light output follows the ATP content of the culture.
A short description of assay [7]: reduced SW480 viability measured with CellTiter-Glo, NPC library, primary (AID 1117343;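 active = compounds that lower viability of the colon cancer cells in the luminescence readout, with no numeric limit stated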). Conditions: CellTiter-Glo luminescence; at 20 µM (top of the series) unless noted.
A short description of assay [8]: NPC library primary testing for decreased DLD-1 cell viability via CellTiter-Glo (AID 1117346;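 active = compounds that lower survival of DLD-1 colon cancer cells in the luminescence readout, no cutoff given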). To be noted: DLD-1 viability, CellTiter-Glo luminescence; at 20 µM (top of the series).
Assay [9] is described as follows: viability loss with induced miR-34 in A549 – imaging, A549 dox-inducible miR-34, nuclei and caspase counts, primary screen (AID 1347080). To be noted: A549 miR-34 inducible, Hoechst nuclei count, 48 h.
Assay [10] has as its target NAD(+) hydrolase SARM1 (Homo sapiens) (UniProt Q6SZW1). The assay is described as follows: blocking NAD cleavage by SARM1 SAM-TIR – cell lysate, NAD-Glo luminescence (AID 1508614;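 active = compound whose remaining NAD level is above about 45 nM, limit read from the data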;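 also: higher remaining NAD means stronger inhibition of SARM1 NADase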). To be noted: SAM-TIR HEK293T lysate NADase, at 1 µM, stronger effect = higher value.
Assay [11] deals with ATP-dependent translocase ABCB1 (Homo sapiens) (UniProt P08183). The assay is described as follows: P-glycoprotein substrate transport blockade – cell-based (AID 377; in the data active = fluorescence slope change above about 50%). Conditions: MDR1-expressing cells, fluorescent substrate accumulation slope; stronger effect = higher value; concentration not given here.
The nature of assay [12]: compounds altering viability of human ES cells (AID 493140; call rule not given here;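 also: cells exposed to compounds for four days before counting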). To be noted: human embryonic stem cell survival screen; stronger effect = higher value.
Assay [13] is described as follows: P. berghei load reduction in hepatocytes – cell-based, HepG2, luciferase luminescence, HepG2 viability, primary screen (AID 624349; in the data active = parasite load remaining mostly below about 12%, no sharp cut-off; inactive = mostly above about 10%;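 also: 100% = mean of DMSO negative control wells on the same plate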). To be noted: P. berghei liver stage in HepG2, luciferase luminescence, concentration not given here; parasite load remaining: stronger effect = lower value; viability: measured here: HepG2 viability without parasites.
Assay [14] can be described thus: MELAS cybrid and Rieske KO viability enhancers – cell-based, MELAS cybrids, Rieske KO mouse fibroblasts, CellTiter-Glo, primary screen (AID 1508586;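 active = mean z-score across replicates of 1.96 or higher in either the MELAS or the Rieske mutant cell line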;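 also: z relative to plate mean and SD of compound and empty wells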). To be noted: low glucose.
Setting [15] is: stronger effect = lower value, cell number ratio, induced over uninduced.
Setting [16] is: measured here: relative caspase fold change +Dox/-Dox.
[17] abbreviates: measured here: total cells with miR-34 induction, stronger effect = lower value.
Where [18] appears, read: measured here: total cells without miR-34 induction.
[19] abbreviates: MELAS cybrid survival, CellTiter-Glo 48 h, stronger effect = higher value.
Where [20] appears, read: Rieske KO mouse fibroblast survival, CellTiter-Glo 72 h.

Chain of ATP-dependent translocase ABCB1 (Homo sapiens) (P08183 whole entry, looked up): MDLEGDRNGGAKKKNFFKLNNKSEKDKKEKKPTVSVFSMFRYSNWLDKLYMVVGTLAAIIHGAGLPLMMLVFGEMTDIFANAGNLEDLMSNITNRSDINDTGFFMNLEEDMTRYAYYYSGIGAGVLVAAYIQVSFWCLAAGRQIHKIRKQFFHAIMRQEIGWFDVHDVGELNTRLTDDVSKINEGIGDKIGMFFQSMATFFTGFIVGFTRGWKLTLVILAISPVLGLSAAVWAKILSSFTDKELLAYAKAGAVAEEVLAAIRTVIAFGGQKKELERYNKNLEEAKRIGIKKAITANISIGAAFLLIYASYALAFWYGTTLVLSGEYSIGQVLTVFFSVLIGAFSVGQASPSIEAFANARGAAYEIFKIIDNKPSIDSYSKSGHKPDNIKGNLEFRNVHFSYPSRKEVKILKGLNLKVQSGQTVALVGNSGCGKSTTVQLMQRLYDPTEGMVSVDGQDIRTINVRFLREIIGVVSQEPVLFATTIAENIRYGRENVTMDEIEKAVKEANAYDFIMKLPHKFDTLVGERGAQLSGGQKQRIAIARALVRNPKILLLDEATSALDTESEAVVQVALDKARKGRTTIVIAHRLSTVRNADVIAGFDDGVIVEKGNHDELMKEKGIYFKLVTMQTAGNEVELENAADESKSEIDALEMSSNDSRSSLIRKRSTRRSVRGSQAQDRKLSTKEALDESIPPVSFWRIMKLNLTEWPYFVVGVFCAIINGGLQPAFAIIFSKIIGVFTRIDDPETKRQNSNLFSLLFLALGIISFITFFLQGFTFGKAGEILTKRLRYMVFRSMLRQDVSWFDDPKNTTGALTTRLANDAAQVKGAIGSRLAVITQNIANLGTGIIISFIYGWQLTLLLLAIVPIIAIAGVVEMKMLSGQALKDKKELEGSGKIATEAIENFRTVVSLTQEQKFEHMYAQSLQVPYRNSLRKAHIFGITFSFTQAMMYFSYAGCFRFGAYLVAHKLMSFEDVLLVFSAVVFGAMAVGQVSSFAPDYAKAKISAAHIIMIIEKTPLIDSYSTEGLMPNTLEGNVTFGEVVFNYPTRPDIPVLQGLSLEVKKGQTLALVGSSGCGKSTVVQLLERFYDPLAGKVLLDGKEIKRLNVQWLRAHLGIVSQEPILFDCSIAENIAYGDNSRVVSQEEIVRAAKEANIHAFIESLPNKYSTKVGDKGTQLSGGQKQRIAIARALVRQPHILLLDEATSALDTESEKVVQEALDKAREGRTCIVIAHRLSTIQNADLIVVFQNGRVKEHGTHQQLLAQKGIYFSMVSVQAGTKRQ
Chain of NAD(+) hydrolase SARM1 (Homo sapiens) (Q6SZW1 whole entry, looked up): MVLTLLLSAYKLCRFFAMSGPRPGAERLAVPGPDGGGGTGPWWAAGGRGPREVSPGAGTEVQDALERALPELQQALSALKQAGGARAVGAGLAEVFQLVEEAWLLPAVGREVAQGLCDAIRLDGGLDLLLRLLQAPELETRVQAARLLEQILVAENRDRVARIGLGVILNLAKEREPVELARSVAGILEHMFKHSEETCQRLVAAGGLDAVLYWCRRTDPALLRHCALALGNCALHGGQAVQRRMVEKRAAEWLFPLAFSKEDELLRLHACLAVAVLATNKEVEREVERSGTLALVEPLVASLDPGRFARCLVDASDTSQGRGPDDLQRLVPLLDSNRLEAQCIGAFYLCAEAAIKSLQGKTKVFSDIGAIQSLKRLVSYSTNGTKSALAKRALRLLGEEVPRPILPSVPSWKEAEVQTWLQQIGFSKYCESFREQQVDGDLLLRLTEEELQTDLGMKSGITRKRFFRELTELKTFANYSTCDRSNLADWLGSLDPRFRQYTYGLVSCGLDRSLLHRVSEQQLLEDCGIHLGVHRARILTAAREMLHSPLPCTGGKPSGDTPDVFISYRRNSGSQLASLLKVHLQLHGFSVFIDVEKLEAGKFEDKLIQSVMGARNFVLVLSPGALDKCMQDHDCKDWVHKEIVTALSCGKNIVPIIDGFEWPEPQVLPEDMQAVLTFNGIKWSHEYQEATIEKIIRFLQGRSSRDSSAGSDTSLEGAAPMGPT

Consider `FCOC(C(F)(F)F)C(F)(F)F`, for which the nuclear beta-catenin stimulation in assay [1] (at 10 µM) was -1.9% (inactive); in assay [1] (stimulation, at 2 µM) it was -0.4%. In addition, in assay [2], the insulin secretion stimulation was 5.1% (inactive). Further, the viability decrease in assay [3] was -4.6% (inactive). The tube area decrease in assay [4] is 8.2% (inactive). Besides, the GLP1 secretion stimulation in assay [5] was -1.9% (inactive). The inhibition of viability in assay [6] was -0.4% (inactive). Also, the viability decrease (inhibition) in [7] was -3.5% (inactive); in assay [8], 7.5% (inactive). Also, the figures for the fold change in assay [9] (setting [15]) and in [9] (setting [16]) were 0.911 (inactive) and 1.07, respectively. Further, the cell count in assay [9] (setting [17]) was determined as 8640; in assay [9] (setting [18]), 9480. Also, the remaining NAD in assay [10] was 10 nM (inactive).

For `OC(CCCN1CCCCC1)(c1ccccc1)c1ccccc1`, the fluorescence slope change in [11] was 71.6% (active). For the same compound, the survival in assay [12] is 12.2 (inactive). Also, the parasite load remaining in assay [13] was 29.2% (inactive) and 89.1% (inactive). Further, the viability in assay [13] is 45.7% and 89.8%. Moreover, the nuclear beta-catenin stimulation in assay [1] (at 10 µM) was -0.9% (inactive); in assay [1] (stimulation, at 2 µM), -0.2%. The insulin secretion stimulation in assay [2] is 22% (active). For the same compound, the viability decrease in [3] is -9.5% (inactive). The tube area decrease in assay [4] was 3.9% (inactive). Besides, the GLP1 secretion stimulation in [5] is -3.3% (inactive). Besides, the inhibition of viability in assay [6] is 6.1% (inactive). Moreover, the viability decrease (inhibition) is 12% (inactive) in assay [7] and -3.8% (inactive) in assay [8]. In addition, the fold change in assay [9] (setting [15]) was 0.908 (inactive) and 0.916 (inactive); in assay [9] (setting [16]) it was 1.32 and 0.648. Also, the cell count in assay [9] (setting [17]) is 8770 and 8200; in [9] (setting [18]), 9660 and 8950. The z-score in [14] (setting [19]) was -0.227 (inactive) and -0.211 (inactive); in [14] (setting [20]), -0.167 and -0.027.

For `CCOC(=O)Nc1ccc2c(c1)N(C(=O)CCN1CCOCC1)c1ccccc1S2`, the survival in [12] is 4.83 (inactive). Also, in [13], the parasite load remaining was 99.9% (inactive). Also, the viability in [13] was 97.4%. Besides, the nuclear beta-catenin stimulation was -0.6% (inactive) in assay [1] (at 10 µM) and 1.1% in [1] (stimulation, at 2 µM). In addition, in [2], the insulin secretion stimulation was 1.7% (inactive). In addition, the viability decrease in assay [3] is -14.2% (inactive). Also, the tube area decrease in [4] was 4% (inactive). The GLP1 secretion stimulation in assay [5] is -2.4% (inactive). Also, in assay [6], the inhibition of viability was 15.2% (inactive). Besides, the figures for the viability decrease (inhibition) in assay [7] and in assay [8] were 17.8% (inactive) and -16.3% (inactive), respectively. Moreover, the fold change in assay [9] (setting [15]) is 0.922 (inactive); in [9] (setting [16]), 1.07. The cell count in [9] (setting [17]) was found to be 8790; in assay [9] (setting [18]) it was 9540. In addition, the z-score in assay [14] (setting [19]) is 0.935 (inactive); in assay [14] (setting [20]) it was 0.145.

On to `CN1CCCN(C(c2ccccc2)c2ccc(Cl)cc2)CC1` (stereo not drawn), for which the fluorescence slope change in assay [11] is 122% (active). Moreover, in assay [12], the survival was 4.08 (inactive). For the same compound, the parasite load remaining in assay [13] is 48.8% (inactive) and 98.3% (inactive). The viability in [13] was 42.5% and 88%. Further, the nuclear beta-catenin stimulation in [1] (at 10 µM) was 3.7% (inactive); in assay [1] (stimulation, at 2 µM), 1.3%. In [2], the insulin secretion stimulation was 2.9% (active). For the same compound, the viability decrease in assay [3] was 96% (active). Further, in [4], the tube area decrease was 38.7% (inactive). Also, the GLP1 secretion stimulation in assay [5] was 13.9% (inactive). Also, the inhibition of viability in assay [6] was 96.5% (active). In addition, the results for the viability decrease (inhibition) in assay [7] and in [8] were 122% (active) and 71% (active), respectively. The figures for the fold change in assay [9] (setting [15]) and in [9] (setting [16]) were 0.886 (inactive) and 1.48, respectively. Moreover, the results for the cell count in [9] (setting [17]) and in [9] (setting [18]) were 7610 and 8580, respectively. Also, the z-score in [14] (setting [19]) is -0.68 (inactive); in [14] (setting [20]), 0.377.

For the compound `CCCNC(C)C(=O)Nc1c(C)csc1C(=O)OC` (stereo not drawn), the survival in [12] is 18.4 (inactive). Further, in assay [13], the parasite load remaining was 137% (inactive). In assay [13], this compound had a viability of 71.1%. The nuclear beta-catenin stimulation was -0.2% (inactive) in [1] (at 10 µM) and 2% in assay [1] (stimulation, at 2 µM). Besides, the insulin secretion stimulation in assay [2] is 4.8% (inactive). Also, the viability decrease in assay [3] is 1.9% (inactive). The tube area decrease in assay [4] is 5.2% (inactive). For the same compound, the GLP1 secretion stimulation in [5] is -3.4% (inactive). In addition, the inhibition of viability in assay [6] was 8.5% (inactive). Moreover, the viability decrease (inhibition) in assay [7] and in [8] was 2.2% (inactive) throughout. The fold change in [9] (setting [15]) was 0.925 (inactive) and 0.913 (inactive); in assay [9] (setting [16]) it was 0.61 and 0.602. The cell count was 8960 and 8560 in assay [9] (setting [17]); 9680 and 9380 in assay [9] (setting [18]). The z-score in assay [14] (setting [19]) is -0.278 (inactive) and -0.744 (inactive); in assay [14] (setting [20]), -0.148 and -0.857.
